High-throughput results (PubChem)
The list is not random: actives were taken first. Their share in the collection is about 7.3%.
VACV mCherry inh: qHTS for Stage-Specific Inhibitors of Vaccinia Orthopoxvirus: mCherry Reporter Primary qHTS. Vaccinia virus mCherry reporter infection, fluorescence. AID 720579, 2013. Potency, µM (doses to about 36.5 µM), most hits filed as inhibitors. 0.63% of 310,000 active; calls by dose curve; tested in A549 cells; note: nearly all actives have a fitted effect of over 35% in size
HCV inhibitor: qHTS Assay for Inhibitors of Hepatitis C Virus (HCV) | 3.4% of 340,000 active | Potency, µM (top dose mostly 41.8 µM), usual class: inhibitors | Huh7.5.1 HCVcc-Cre infection, luciferase reporter, 44 h; active = well fitted inhibition curve with a large enough effect; inconclusive = small, poorly fitted or top-dose-only effect, or another doubt; inactive = no such curve, though single readings can be large or run the other way
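Antiviral activity was scored by luciferase reporter output from cells infected with HCVcc-Cre (~0.5 moi) in presence of compound, 44 h infection period, cells seeded 1,000/well 4 h prior.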
Vaccinia Venus: qHTS for Stage-Specific Inhibitors of Vaccinia Orthopoxvirus: Venus Reporter Primary qHTS. Vaccinia virus Venus reporter expression, fluorescence. Potency, µM (titrated, usually from 36.5 µM), usual class: inhibitors. 0.46% of 330,000 active; calls by dose curve; tested in A549 cells; note: nearly all actives have a fitted effect of over 30% in size
HCMV inh: qHTS Assay for inhibitors of the human cytomegalovirus (HCMV) | 4.5% of 410,000 active | HFF cells, HCMV-luciferase reporter, 72 h; active compounds read low | AID 1259415, 2018 | activity change, negative = inhibition, % at 57.5 µM; in the data active = activity change below about -60%; inconclusive = no clear call, values can overlap the other calls; inactive = above about -39%
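Two compound doses tested in HFFs infected with HCMV-luciferase, MOI 1 PFU/cell, 72 h at 37C. Lysate luminescence read with OneGlo; data normalized against buffer-only and 10uM Salinomycin inhibitor controls.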
FMDV inh: High Throughput Screening for Foot and Mouth Disease Virus Antivirals | 1.2% of 410,000 active | AID 1159524, 2015 | Potency, µM (series often up to 57.9 µM), most hits filed as inhibitors | FMDV antiviral cell-based qHTS; calls by dose curve; tested in HEK293T cells; note: read-out not given here; nearly all actives have a fitted effect of over 45% in size
Hits are given with their value; – = inactive; ? = inconclusive; · = no result given; + = active, no number; [ ] = dose if it differs, or a comment.

SMILES | VACV mCherry inh | HCV inhibitor | Vaccinia Venus | HCMV inh | FMDV inh
COc1ccc(-c2cc(=O)c3cc(OC)ccc3o2)cc1 | – | – | – | – | –
Cc1ccc(/C=N/NC(=O)CSc2nc3ccccc3c(=O)n2-c2ccccc2C)s1 | – | ? | – | -68.9 | –
NC(=O)C1CCN(CC(=O)N2N=CCC2c2ccccc2)CC1 (stereo unspecified) | – | – | – | -103 | –
COc1cc(Cl)c(C)cc1NC(=O)CN(C)Cc1cccc(OC)c1OC | · | 10µM | · | – | –
CCOC(=O)c1ccc(NC(=O)C2CCCN(c3ccc(Sc4ccc(C)cc4)nn3)C2)cc1 (stereo unspecified) | – | · | – | – | –
CC(=O)c1c(C)[nH]c(C(=O)NCc2cccc(Cl)c2)c1C | – | 11.2µM | – | – | –
COc1ccc(C)cc1-n1nnc(-c2nc(-c3ccccc3Cl)no2)c1N | – | · | – | – | –
CC1CN(C(=O)/C=C/c2ccc([N+](=O)[O-])s2)CC(C)O1 (stereo unspecified) | ? | ? | ? | -68 | –
O=C(Nc1cc(SCCO)cc([N+](=O)[O-])c1)c1ccc(Br)o1 | ? | ? | – | – | 32µM
CCc1nc(SCC(=O)c2ccc3c(c2)OCCO3)c2ccccc2n1 | · | 8.9µM | · | ? | ?
O=C(C[C@@H]1NS(=O)(=O)OC2CCCCC21)c1ccccc1 (stereo partly specified) | – | 0.28µM | – | – | –
Cc1[nH]c(=O)c(C(=O)/C=C/c2ccccc2F)c2c1CCCC2 | · | 2.5µM | · | -102 | 14µM
CCN(CC)S(=O)(=O)c1ccc(NC(=O)c2ccc(N3CCCC3=O)cc2)cc1 | – | ? | – | -76 | ?
Cc1cc(C(=O)N2CCOCC2)c(C)o1 | – | – | – | -99 | –
CCOC(=O)c1sc(NC(=O)CSc2nnnn2-c2ccc(C)cc2C)nc1C | · | – | – | ? | –
C=CCNc1nc(NC2CCN(C)CC2)c2cc(OC)c(OC)cc2n1 | – | · | ? | · | ·
CCn1cc(C(=O)NCc2ccc(Cl)cc2)c(=O)c2cc(S(=O)(=O)N(C)C)ccc21 | ? | ? | – | -71 | –
CC(C)(C)SC(=O)CC1NS(=O)(=O)OC2CCCCC12 (stereo unspecified) | – | – | – | – | –
COc1ccc(C(CNc2ccc(S(C)(=O)=O)cc2[N+](=O)[O-])N(C)C)cc1OC (stereo unspecified) | – | 4µM | – | – | –
CCc1sc(C(=O)Nc2cc(Cl)ccc2N2CCCCC2)cc1C | – | ? | – | -62.8 | –
CC(=O)Nc1ccc(S(=O)(=O)Nc2ccccn2)cc1 | – | – | – | – | –
CCCCCCCCN1[C@@H](CC(=O)O)c2ccc(/C=C/C(=O)O)cc2S1(=O)=O | – | · | – | · | ·
CCOC(=O)N1CCc2c(sc(NCc3cccs3)c2C(=O)Nc2cc(OC)ccc2OC)C1 | – | · | – | – | –
Cc1cccc(C(=O)NCC2Cc3cc(F)cc(-c4cnccn4)c3O2)n1 (stereo unspecified) | – | · | – | · | –
COc1ccccc1CNc1ncnc2sc(C(=O)N(C)C(C)C)c(C)c12 | – | · | – | · | –
SMILES | VACV mCherry inh | HCV inhibitor | Vaccinia Venus | HCMV inh | FMDV inh
CC(C)c1ccc(CNc2nc(NCC3CC3)nc3ccsc23)cc1 | – | · | – | -61.9 | ?
O=C(Nc1ccccc1-c1nc2ccccc2[nH]1)c1ccc(N2C(=O)CCC2=O)cc1 | – | 10µM | – | – | ?
CCOc1ccccc1-n1c(=S)sc2c(=O)n(-c3ccc(C)cc3)c(=S)[nH]c21 | – | ? | – | – | –
CN(C)C(=O)C[C@H]1C[C@@H]2c3cc(NC(=O)NC4CCCC4)ccc3O[C@@H]2[C@@H](CO)O1 | · | · | · | – | ·
N/C(=N\N=C\c1ccc(Cl)cc1)N/N=C/c1ccc(Cl)cc1 | · | · | · | – | ·
CCC(=O)Nc1nc2c(OC)ccc(OC)c2s1 | – | 11µM | – | – | –
O/N=C(/CI)c1ccc2ccccc2c1 | – | · | – | · | ·
Cc1ccc(/C=C/c2onc(C)c2S(=O)(=O)N2CCC(C(=O)NCc3ccc(OC(C)C)cc3)CC2)cc1 | –[7.34 µM] | · | –[7.34 µM] | – | –
O=[N+]([O-])c1ccc(-c2ccc(/C=N/Nc3nc(NCc4ccccc4)nc(N4CCOCC4)n3)o2)cc1 | – | ? | – | -88 | –
O=C(O)c1nc2ccccc2nc1C(=O)O | · | – | · | – | –
CCOC(=O)/C=C/[C@@H](CC(C)C)NC(=O)C(F)(F)F | · | · | · | – | ·
Cc1ccc(-c2nc(NCCN(C)C)c3ccccc3n2)cc1 | ? | – | ? | – | –
CCN(CC)CCNC(=O)CCc1c(C)nc2c(c(C)nn2-c2ccc(C)c(C)c2)c1C | · | 7.08µM | · | -98.0 | –
Cc1nn(-c2ccccc2)c(C)c1/C=N/NC(=O)CSc1nc2ccccc2c(=O)n1-c1ccc(Br)cc1 | – | ? | – | – | –
C[n+]1ccccc1/C=C/c1ccccc1Cl | – | ? | – | -79 | –
CCOC(=O)c1cc(-c2ccc(OC)cc2)n(CCC(=O)NCc2ccccc2OC)c1C | – | · | – | – | –
COC(=O)c1ccc(NC(=O)CCc2nnc3ccc(NCc4ccco4)nn23)cc1 | – | – | – | + | –
CCOc1cc(CNC(=O)Cn2ncn3c(cc4cc(F)ccc43)c2=O)cc(OCC)c1OCC | – | · | – | – | –
Cc1cc(CNC(=O)c2cnn(-c3ncc4c(n3)-c3ccccc3CCC4)c2C2CC2)on1 | – | · | – | · | –
COC(=O)c1ccc(S(=O)(=O)N2CCCN(Cc3ccc(F)cc3)CC2)n1C | · | 11µM | · | -64 | ?
COc1ccc(-c2cc(NCCc3ccncc3)n3ncnc3n2)cc1 | – | – | – | – | –
COc1cccc(CNc2nc(NCC3CC3)nc3ccsc23)c1 | – | · | – | -71.3 | –
O=S(=O)(Nc1cccc2cccnc12)c1ccc(S(=O)(=O)N2CCCC2)cc1 | – | 2.8µM | – | -86 | ·
Cc1cccc(NC(=O)CN2C(=O)S/C(=C\c3cc(C)n(C)c3C)C2=O)c1 | ? | ? | – | -62.5 | –
CCCNC(=O)Cn1nc(-c2ccc(C)c(C)c2)c2cnc3ccc(F)cc3c21 | – | · | – | – | –
SMILES | VACV mCherry inh | HCV inhibitor | Vaccinia Venus | HCMV inh | FMDV inh
COc1ccc(-c2csc(NC(=O)c3cccc(N4C(=O)CCC4=O)c3)n2)cc1OC | – | ? | – | – | –
CCCN1C(=O)C[C@H](S(=O)(=O)c2ccccc2)[C@H]1c1ccc(C#N)cc1 | · | · | · | – | ·
Cc1ccc2c(c1)cc(C(=O)NCc1ccc(F)cc1)n2C | – | · | – | ? | –
C=CCN1c2ccccc2Sc2cnccc21 | – | · | – | -68 | ?
COc1ncc(-c2ccc(N3C(c4ccsc4)=Cc4ccccc4C3CC(C)=O)cc2)cn1 (stereo unspecified) | – | · | – | – | –
O=C(COCc1cc(-c2ccco2)on1)Nc1cc(Cl)ccc1O | – | · | – | – | –
O=C(c1cc(-c2ccc(O)cc2)on1)N1CCN(c2ccc(F)cc2)CC1 | – | ? | – | -62.6 | –
CCOc1cc(CNC(=O)c2ccc3nc(C(C)C)oc3c2)cc(OCC)c1OCC | – | · | – | – | –
